Measurements: the antibiotic and cytotoxicity screens of Wong et al. (2023)
The whole screen tested about 39,000 compounds, of which about 500 (1.3%) were called active. For the sample, actives were picked, then their nearest neighbours and some compounds at random.

Each compound was assayed on S. aureus RN4220 (assay: growth inhibition call (relative growth <= 0.2)). Conditions: 50 µM.

SMILES | growth inhibition call
CCCC(=O)c1c(O)[nH]c(=O)[nH]c1=O | inactive
CO[C@H]1[C@@H](O)C[C@@H](O[C@H]2[C@@H](O)C[C@@H](O[C@H]3[C@@H](O)C[C@@H](O[C@H]4CC[C@@]5(C)[C@@H](CC[C@H]6[C@@H]5C[C@@H](O)[C@@]5(C)[C@H](C7=CC(=O)OC7)CC[C@@]65O)C4)O[C@@H]3C)O[C@@H]2C)O[C@@H]1C | inactive
Cc1noc(C)c1CN1CCNCC1 | inactive
CC[C@@H](N)[C@@H](O)c1ccc(O)c(O)c1 | inactive
CN(C)[C@@H]1C(=O)[C@H](C(N)=O)C(=O)[C@@]2(O)C(=O)[C@@H]3C(=O)c4c(O)cccc4[C@@](C)(O)[C@H]3C[C@@H]12 | active
CC(=O)[O][Cd][O]C(C)=O | active
O=C(c1ccccc1)C12CN3CN(CN(C3)C1)C2 | inactive
CN1C(=O)[C@]23CC4=CC=C[C@H](O)[C@H]4N2C(=O)[C@@]1(CO)SS3 | inactive
C=C[C@H]1[C@H](O[C@@H]2O[C@H](CO)[C@@H](O)[C@H](O)[C@H]2O)OC=C2C(=O)OCC[C@H]21 | inactive
CNC(=O)Oc1ccc2c(c1)C1(C)CCN(C)C1N2C.O=S(=O)(O)O (configuration not stated) | inactive
CN1C(=O)[C@@]23C[C@]4([C@@]56C[C@]78SS[C@](CO)(C(=O)N7[C@@H]5Nc5ccccc56)N(C)C8=O)c5ccccc5N[C@H]4N2C(=O)[C@@]1(CO)SS3 | active
O=C(NCNC(=O)N[C@H]1C(=O)NC(=O)N1CO)N[C@H]1C(=O)NC(=O)N1CO | inactive
c1nc(N2CCN3CCC[C@H]3C2)c2[nH]cnc2n1 | inactive
CC(=O)[O][Hg][c]1ccccc1 | inactive
CCCCCCCCCCCCCCCC[N+](C)(C)C.[Br-] | inactive
O=C1C=C2C(=CCO[C@@H]2O)O1 | inactive
CCC(COC(=O)c1cc(OC)c(OC)c(OC)c1)(c1ccccc1)N(C)C.O=C(O)C=CC(=O)O (configuration not stated) | inactive
CCCCCCCCCc1ccc(O)cc1 | inactive
N#Cc1nn(-c2c(Cl)cc(C(F)(F)F)cc2Cl)c(N)c1S(=O)C(F)(F)F (configuration not stated) | inactive
OCC(Br)(Br)Br | inactive
CC[C@@H](C)C(=O)O[C@H]1[C@H](O)[C@H]2[C@@H](CN3C[C@@H](C)CC[C@@H]3[C@@]2(C)O)[C@H]2C[C@]34O[C@]5(O)[C@@H](OC(=O)[C@@](C)(O)CC)CC[C@@]3(C)[C@@H]5[C@@H](OC(C)=O)[C@@H](OC(C)=O)[C@@H]4[C@@]21O | inactive

SMILES | growth inhibition call
CC[C@@H](C(=O)[C@@H](C)[C@@H](O)[C@H](C)[C@@H]1O[C@@H]([C@@H](CC)C(=O)O)CC[C@@H]1C)[C@H]1O[C@]2(C=C[C@@H](O)[C@]3(CC[C@@](C)([C@H]4CC[C@](O)(CC)[C@H](C)O4)O3)O2)[C@H](C)C[C@@H]1C | active
C[C@@H](N)Cc1c[nH]c2ccc(O)cc12 | inactive
CC12CCC(O)CC1CCC1C2CC(O)C2(C)C(C3=CC(=O)OC3)CCC12O (configuration not stated) | inactive
CCNS(=O)(=O)C(F)(F)C(F)(F)C(F)(F)C(F)(F)C(F)(F)C(F)(F)C(F)(F)C(F)(F)F | inactive
CCCCCCCCCC(=O)O[C@@H]1[C@@H](C)[C@]2(O)[C@@H](C=C(CO)C[C@]3(O)C(=O)C(C)=C[C@@H]23)[C@@H]2C(C)(C)[C@@]12OC(=O)CCCCCCCCC | inactive
CN(C)C(=O)CCC(=O)N1C[C@H]2C[C@@H]1CN2 | inactive
COP(=S)(OC)Oc1ccc(Sc2ccc(OP(=S)(OC)OC)cc2)cc1 | inactive
O=C1C=C2C(=CCOC2O)O1 (configuration not stated) | active
NC(=O)c1cc([N+](=O)[O-])cc([N+](=O)[O-])c1 | inactive
CC1=C2CC3C(CC=C4CC(O)CCC43C)C2CCC12OC1CC(C)CNC1C2C (configuration not stated) | inactive
C[C@@]1(O)[C@H](O)[C@@H](CO)O[C@H]1n1ccc2c(N)ncnc21 | inactive
CC(C)(C)C(=O)C(Oc1ccc(Cl)cc1)n1cncn1 (configuration not stated) | inactive
CC(C)(CN)CNc1ccc([N+](=O)[O-])c2cccnc12 | inactive
CCC1=C[C@@H]2[C@H](C1)C[C@]2(CN)CC(=O)O | inactive
CC(C)=CCCC1(C)C=Cc2c(O)c3c(c(CC=C(C)C)c2O1)OC12C(=CC4CC1C(C)(C)OC2(CC=C(C)C(=O)O)C4=O)C3=O (configuration not stated) | inactive
Cc1cc[n+](C)cc1 | inactive
Cl.Oc1noc2c1CCNC2 | inactive
NCCc1nnc2n1CCCCC2 | inactive
C[C@H]1O[C@H](O[C@H]2[C@H](O)[C@@H](O)[C@@H](O)[C@H](O)[C@@H]2O)[C@@H](N)C[C@@H]1NC(=N)C(=O)O | inactive
O=[N+]([O-])c1ccc(O)c([N+](=O)[O-])c1 | active
CNC(C)C(O)c1ccccc1.Cl (configuration not stated) | inactive

SMILES | growth inhibition call
C[C@H](O)[C@@]12[C@H]3CC=C[C@@H]1N2CC3 (some centres not stated) | inactive
CC[C@@]1(O)C[C@H](O[C@H]2C[C@H](N(C)C)[C@H](O)[C@H](C)O2)c2c(cc3c(c2O)C(=O)c2c(O)ccc(O)c2C3=O)[C@H]1C(=O)OC | inactive
CO[C@@H]1C[C@@H](C[C@H]2CC[C@H](C)[C@H]([C@@H](C)C(=O)O)O2)O[C@]2(O[C@](C)([C@H]3CC[C@@](C)([C@H]4O[C@@H]([C@H]5O[C@@](O)(CO)[C@H](C)C[C@@H]5C)C[C@@H]4C)O3)C[C@H]2C)[C@@H]1C | active
COC(=O)C(c1ccccc1)C1CCCCN1.Cl (configuration not stated) | inactive
C[N+]1(C)C2CC(OC(=O)C(CO)c3ccccc3)CC1C1OC12.[Br-] (configuration not stated) | inactive
CCN(CC)S(=O)(=O)c1ccc(Cn2nc(C(=O)Nc3ccc(N4CCCCC4)cc3)c3ccccc32)cc1 | inactive
CN1CC2(CNC2)OCCS1(=O)=O | inactive
Oc1ccccc1-c1ccccc1O | inactive
O=C(O)C[C@H]1CC[C@@H]2NC[C@H](O)COC[C@H]2O1 | inactive
CCOP(=S)(OCC)Oc1nc(Cl)c(Cl)cc1Cl | inactive
CCn1cnc2c(Nc3cccc(Cl)c3)nc(N[C@@H]3CCCC[C@@H]3N)nc21 | inactive
CCn1nc(-c2cccnc2)nc2c(=O)n(C)c(=O)nc1-2 | active
C=C1[C@@H](C)[C@H]2[C@H](Cc3ccccc3)NC(=O)[C@]23[C@H](OC(C)=O)/C=C/[C@](C)(O)C(=O)[C@@H](C)C/C=C/[C@H]3[C@@H]1O | inactive
O=c1cccc2n1C[C@@H]1C[C@H]2CN(CCO)C1 | inactive
O=[N+]([O-])c1cc(O)c(O)c([N+](=O)[O-])c1 | inactive
COc1cccc2c1C(=O)c1c(O)c3c(c(O)c1C2=O)C[C@@](O)(C(=O)CO)C[C@@H]3O[C@H]1C[C@H](N2CCO[C@H](OC)C2)[C@H](O)[C@H](C)O1 | active
O=[N+]([O-])c1ccc([As](=O)(O)O)cc1 | inactive
CCC(C(=O)[O-])C1CCC(C)C(C(C)C(O)C(C)C(=O)C(CC)C2OC3(C=CC(O)C4(CCC(C)(C5CCC(O)(CC)C(C)O5)O4)O3)C(C)CC2C)O1.[Na+] (configuration not stated) | active
O=C1O[C@H]2CN[C@@H]1C2 | inactive
CC(C)[C@@H](Br)C(=O)NC(N)=O | inactive
